Screening data: PubChem BioAssay, ICCB-Longwood Screening Facility, Harvard Medical School
This is one part of a sample in which hits are shown more often than they occur.
Ba CapD inh – blocks the Bacillus anthracis CapD enzyme; purified CapD enzyme, fluorescence intensity read-out; active compounds read low; z-score (concentration not given with the values); 0.23% of 140,000 active; AID 492967; in the data active means z-score mostly below about -2.9, no sharp cut-off; inactive means mostly above about -1.9
* marks the source's active call; other numbers are inactive results; ! = not active in a repeat.

SMILES	Ba CapD inh
O=C(O)CN1C(=O)/C(=C\c2cc([N+](=O)[O-])ccc2O)SC1=S	-5.2*
CCCCOC(C)n1ccc(=O)[nH]c1=O (centres undefined)	-0.72
CCc1ccc(-n2c(=S)sc3c(=O)[nH]c(SCC(=O)O)nc32)cc1	-4.3*
O=C(OCc1cn(-c2ccc(Cl)c(Cl)c2)nn1)C(Cl)(Cl)Cl	-0.65
COc1ccccc1C(=O)OC1CCN(C)CC1	0.055
O=C(Nn1c(SCc2cc(=O)n3cc(Cl)ccc3n2)nc2ccccc2c1=O)c1ccccc1	2.9
COc1ccc(CCNC(=O)CSc2nc3ccccc3c(=O)n2CCCC(=O)NCc2ccco2)cc1OC	-0.21
COc1cccc(-c2cc(C(F)(F)F)nc(-n3cccn3)n2)c1	-3.4*
CC(=O)Nc1ccc(N/C=C/C(=O)c2ccco2)cc1	-5.8*
O=c1[nH]c(-c2ccc(F)cc2)nc2c1sc(=S)n2-c1ccccc1	-0.26
COc1ccc(N(C(=O)c2ccncc2)S(=O)(=O)c2ccc(OC)c(OC)c2)cc1	-5.6*
CCCN1C/C(=C\c2ccc(N(C)C)cc2)C(=O)/C(=C/c2ccc(N(C)C)cc2)C1	0.15
Cn1c(=O)n(C)c2cc(/C=C3/SC(=O)N(Cc4ccc(Cl)cc4)C3=O)ccc21	0.04
CC(=O)OC(C(=O)O)c1ccccc1 (centres undefined)	-0.95
O=C(CCC1CCCCC1)Nc1ccc(-c2cn3cccnc3n2)cc1	-4.5*
COc1cccc2onc(N)c12	0.21
COc1ccc(CN(Cc2ccc(OC)cc2)S(=O)(=O)c2c(C)noc2C)cc1	0.41
O=C(O)C1SCCN1C(=O)c1ccc(Cl)cc1 (centres undefined)	0.075
O=C1NC(=S)N(c2ccc(Br)cc2)C(=O)/C1=C/c1cccn1-c1ccccc1	-0.31
O=C(NCCc1ccccc1)c1ccc2nc(-c3cccs3)c(-c3cccs3)nc2c1	0.47
CCN(CC)c1ccc(CNc2ccc3c(c2)ncn3C)cc1	57
CN1CCN(c2cc(N(C)CCO)c([N+](=O)[O-])c3nonc23)CC1	-4.2*
COc1ccc(C(=O)CCC(=O)Nc2ccccc2F)cc1	-0.34
COc1ccc(S(=O)(=O)N(C)c2ccc(C(N)=O)cc2)cc1OC	0.18
Cc1ccc2c(=O)cc(-c3ccc(F)cc3)oc2c1	-0.21
SMILES	Ba CapD inh
CCc1ccccc1N(C)S(=O)(=O)c1c(C)noc1/C=C/N1CCOCC1	-3.4
CC1(C)CC(=O)C=C(Nc2sc3c(c2C(N)=O)CCCC3)C1	-2
CCc1ccc(-n2c(=S)sc3c(=O)[nH]c(SCC(=O)Nc4nccs4)nc32)cc1	0.14
Cc1c(-c2csc(-c3ccno3)n2)sc2ccccc12	-3.5*
Cc1snc(S(=O)(=O)/C(C#N)=N/Nc2cccc(C(F)(F)F)c2)c1C#N	-2.5
COc1cc(OC)nc(C2CCN(C(=O)c3cc(OC)c(OC)c(OC)c3)CC2)n1	0.17
COC(=O)N=Nc1c(O)[nH]c2ccc(Br)cc12	-0.73
CCCCOC(=O)Oc1cc2oc(=O)sc2cc1Br	-0.21
COc1cccc(NC(=O)CSc2nc3c(sc(=S)n3-c3ccccc3)c(=O)[nH]2)c1	-1
COc1cc(/C=N/NC(=O)N/N=C/c2cc(OC)c(OC)c(OC)c2)cc(OC)c1OC	8.6
CC(C)NC(=O)CSCc1ccc(Cl)cc1	0.27
N#C/C(=C\c1cccc(Cl)c1)C(=O)C1CC1	0.49
N=C1C(c2nc3ccccc3[nH]2)=C(O)CN1C1CCCC1	-0.75
Cc1ccc(Cl)cc1-n1c(=O)cc(N2CC(C)OC(C)C2)[nH]c1=O (centres undefined)	-0.78
O=C(c1ccccc1)c1cnc(-c2ccccn2)nc1-c1ccccc1	-0.56
COC(=O)C(C(=O)OC)C(Nc1ccccc1)c1ccccc1 (centres undefined)	-7.1*
COc1cc(C(=O)NN2S(=O)(=O)c3ccccc3S2(=O)=O)cc(OC)c1OC	-0.55
CC(=O)Oc1ccc(C2Nc3ccc(C(C)=O)cc3C3C=CCC32)c(OC(C)=O)c1 (centres undefined)	1.3
CCOC(=O)c1nonc1N	-0.2
N#Cc1c2c(c(NCCCO)n3c1nc1ccccc13)CCC2	0.9
N=C1/C(=C\c2ccc(-c3cccc(C(=O)O)c3)o2)C(=O)N=C2SC(N3CCCCC3)=NN12	-3.8*
COc1cccc(OCC(=O)Nc2ccc(OC(C)=O)cc2C(=O)O)c1	-10*
O=c1c2nccnc2nc(SCc2ccc(F)cc2)n1Cc1ccccc1	-0.3
CC(=O)Nc1cccc2nc(C)sc12	-0.095
COc1ccc(C(=O)c2sc3nc(-c4ccco4)cc(C(F)(F)F)c3c2N)cc1OC	0.67
SMILES	Ba CapD inh
CC(=O)N1CCC(N(C(=O)Nc2cccc(C)c2)C2CCCC2)CC1	0.32
CCCCCCCCCCCCCCCC(=O)OCC1OC2OC(C)(C)OC2C2OC(C)(C)OC12 (centres undefined)	-0.095
Cc1ccc(-c2nc(S(=O)(=O)c3ccc(C)cc3)c(N(C)C)o2)cc1	-0.24
CCOC(=O)CCc1c(CC(=O)OCC)c[nH]c1/C=N/O	-10*
CCC(=S)/C=C1\Sc2ccc(OC)cc2N1CC	16
CCC(=O)Nc1nc2ccccc2n1CCN1CCCC1	-0.15
O=c1c2ccc(N/N=C/c3c4ccccc4cc4ccccc34)c3cccc(c32)c2nc3ccccc3n12	-0.14
Cc1ccc(-c2cc(C(N)=O)on2)cc1	-5.7*
CN(C)c1ccc(-c2nc3cc(NC(=O)c4ccc(Cl)c([N+](=O)[O-])c4)ccc3o2)cc1	5.8
Nc1cc(=O)[nH]c(SCCC(=O)O)n1	1.2
O=C(Nc1ccccc1C(=O)NN1S(=O)(=O)c2ccccc2S1(=O)=O)c1ccccc1Cl	0.09
Cc1cc(/C=N/NC(=O)c2ccc([N+](=O)[O-])cc2Cl)c(C)n1-c1cccc(C(F)(F)F)c1	0.17
O=C1/C(=C\c2ccsc2)CC/C1=C/c1ccsc1	-0.21
Cc1ccc(S(=O)(=O)NCCC(=O)Oc2cc3oc(=O)c4c(c3cc2Cl)CCCC4)cc1	38
CCSC1=C(C#N)C(c2ccccc2)C(C(=O)Nc2ccccc2OC)=C(C)N1 (centres undefined)	6.9
CCC(=O)OC1C(C)OC(OC2C(C)OC(O[C@H]3[C@@H](CC=O)C[C@@H](C)[C@@H](O)/C=C/C=C/C[C@@H](C)OC(=O)C[C@@H](OC(=O)CC)[C@@H]3OC)C(O)C2N(C)C)CC1(C)O (some centres undefined)	-1.2
CC(C)OCc1cc(CN2CCN(C)CC2)c(O)c2ncccc12	-0.98
Cc1cc(N2CCc3ccccc32)n2ncnc2n1	-4.7*
O=C(NN1S(=O)(=O)c2ccccc2S1(=O)=O)c1cccc(F)c1	-4.1*
CSc1sc2ccccc2[n+]1C	0.51
COc1ccccc1/C=N\NC(=O)c1ccccn1	-0.65
CN(Cc1ccccc1)S(=O)(=O)c1ccc2c(c1)oc(=O)n2C	-0.33
NS(=O)(=O)c1ccc(N2C(=O)Nc3ccccc3N2O)cc1	-0.22
COc1ccc(N2C(=O)CCC2(C(N)=O)c2ccccc2)cc1 (centres undefined)	0.36
CC(C)(C)n1cnc2cc(NCc3ccccc3O)ccc21	36
SMILES	Ba CapD inh
c1ccc2sc3c(-c4ccncc4)sc4ccccc4[nH]c-3nc2c1	-4.1*
CN(C)c1nc2nonc2nc1Nc1ccc(F)cc1	-5.2*
O=[N+]([O-])c1cccc(S(=O)(=O)Nc2cccc(-c3cn4ccccc4n3)c2)c1	-1.1
O=C(NC1CCCc2ccccc21)c1ccc(CS(=O)c2ccc(Br)cc2)o1 (centres undefined)	-0.34
COC(=O)C1=CCCN(C)C1	-0.55
COc1cccc(C(O)(C(=O)NNc2ccccc2C)c2cccc(OC)c2)c1	0.3
CCc1ccc(/C=C2\C(=N)N3N=C(N4CCCC4)SC3=NC2=O)cc1	0.55
CC(O)CC12CC3CC(CC(C3)C1)C2 (centres undefined)	0.2
O=C(Cn1c(=S)[nH]c2ccccc21)c1ccc(-c2ccccc2)cc1	0.53
O=c1c(=NO)c(=O)c2ccccc12	-5.4*
